Reference: PubChem BioAssay AID633 (Emory University Molecular Libraries Screening Center, 2007)
In all, about 86,000 compounds went through this assay and about 1,100 (1.3%) were called active. The sample holds actives, similar compounds and a random draw of the others, so the mix is not that of the screen. A number with no mark means an inactive call.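 Rule for the calls: active = compounds whose percent inhibition of the receptor-coactivator binding signal exceeds about 50% in the single-dose screen (limit read from the data); inactive = the rest.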

Biological target: Estrogen receptor beta (Homo sapiens) (UniProt Q92731)
Assay: inhibitors of ERβ-SRC1 coactivator interaction, primary screen, biochemical, TR-FRET, ERβ LBD, SRC-1 peptide (AID 633);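 note: 0% = receptor plus peptide wells without compound and 100% = peptide-only wells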
Conditions: TR-FRET ER-beta LBD / SRC1-Cy5 peptide binding; at 25.6 µM; active compounds read high; receptor agonist-loaded with 1 µM estradiol

Sequence of Estrogen receptor beta (Homo sapiens) (Q92731 whole entry, looked up, the tested form may be a part): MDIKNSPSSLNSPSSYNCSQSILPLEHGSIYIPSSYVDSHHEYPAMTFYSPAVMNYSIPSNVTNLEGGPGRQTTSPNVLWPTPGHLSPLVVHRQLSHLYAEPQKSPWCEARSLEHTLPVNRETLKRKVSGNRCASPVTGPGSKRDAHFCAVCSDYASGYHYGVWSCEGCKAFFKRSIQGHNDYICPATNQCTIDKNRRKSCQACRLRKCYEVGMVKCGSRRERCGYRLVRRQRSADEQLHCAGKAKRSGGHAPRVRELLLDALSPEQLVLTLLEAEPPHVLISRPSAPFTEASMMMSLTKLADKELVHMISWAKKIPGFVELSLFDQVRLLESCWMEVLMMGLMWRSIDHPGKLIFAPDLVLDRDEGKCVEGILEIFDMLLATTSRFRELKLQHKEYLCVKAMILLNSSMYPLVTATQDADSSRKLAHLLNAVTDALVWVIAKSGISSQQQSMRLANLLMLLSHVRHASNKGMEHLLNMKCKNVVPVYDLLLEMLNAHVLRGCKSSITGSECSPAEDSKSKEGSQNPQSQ

| Structure (SMILES) | inhibition |
| --- | --- |
| Cc1cc(S(=O)(=O)NC2CCCCC2)ccc1OCC(=O)NCc1cccnc1 | -4.71% |
| CCC(C)NC(=O)CSC1=Nc2ccccc2C2=NC(CCC(=O)NCc3ccco3)C(=O)N12 (stereo not drawn) | -5.03% |
| Cn1ccs/c1=N\S(=O)(=O)c1ccc(C(C)(C)C)cc1 | 0.33% |
| CCOc1ccc(Nc2oc(Cc3ccccc3)nc2C#N)cc1 | -1.53% |
| CC(c1ccco1)N(C(=O)Nc1ccccc1)C1CCCCC1 (stereo not drawn) | 0.39% |
| CC(C)(C)C1CCc2c(sc3nc(SCC(N)=O)nc(N)c23)C1 (stereo not drawn) | -6.07% |
| CCOC(=O)C1=C(C)NC(SC)=NC1c1ccccc1 (stereo not drawn) | -3.63% |
| CCCCNC(=O)C1(c2ccc(OC)cc2)CCOCC1 | 39.7% |
| O=C(Nc1ccc(-c2nnc(-c3ccccc3)o2)cc1)c1ccc(Br)o1 | 30% |
| Cc1nc2ccc(C(=O)N3CCN(c4ccccc4)CC3)cc2s1 | -22% |
| COc1ccc(Cc2nnc(NC(=O)Cc3cccs3)s2)cc1 | 92% (active) |
| Oc1c(C(c2ccccn2)N2CCOCC2)ccc2cccnc12 (stereo not drawn) | 78.2% [fluorescence artefact?] (active) |
| COc1cc(C2CC(=O)c3cnc(NC(C)=O)nc3C2)cc(OC)c1OC (stereo not drawn) | -3.76% |
| COc1ccc(N2C(=O)C3CCCN3C2c2cccc(OC)c2)cc1 (stereo not drawn) | -7% |
| CCOc1cc(N2CCOCC2)c(OCC)cc1NC(=O)COC(=O)[C@H](Cc1c[nH]c2ccccc12)NC(C)=O | -5.51% |
| CCC(=O)NC(Nc1nc2ccc(C)cc2s1)(C(=O)OC)C(F)(F)F (stereo not drawn) | 9.59% |
| COC(=O)CSc1snnc1-c1ccc(Cl)c(Cl)c1 | -8.59% |
| Oc1ccc(CNc2ccccc2O)cc1 | 52.5% [fluorescence artefact?] (active) |
| Cn1nnnc1SCC(=O)Nc1ccccc1C(=O)NC1CC1 | -5.32% |
| COC(=O)c1cccc(N(C(=O)c2ccco2)C(C(=O)NC2CCCC2)c2ccco2)c1 (stereo not drawn) | -14.4% |
| CCn1c(-c2ccoc2C)n[nH]c1=S | -2.85% |
| CCN(c1ccccc1)S(=O)(=O)c1ccc(NC(=O)C(C)(C)C)cc1 | 14.4% |

| Structure (SMILES) | inhibition |
| --- | --- |
| O=C(CN1CCSCC1)N/N=C/c1ccc(F)cc1F | 12.6% |
| O=C(Nc1nccs1)c1cc(S(=O)(=O)N2CCOCC2)c(Cl)cc1Cl | -7.67% |
| CCNCCC(=O)N1c2ccccc2Sc2ccc(NC(=O)OCC)cc21 | -17.8% |
| CC(C)CNC(=O)CC(c1ccccc1)c1c(O)ccc2ccccc12 (stereo not drawn) | -3.69% |
| Cc1cc2c(c(=O)n1Cc1ccco1)C(c1ccccc1)C(C#N)=C(N)O2 (stereo not drawn) | -16.4% |
| CC(CO)N1CCS(=O)(=O)CC1 (stereo not drawn) | -15% |
| COc1ccccc1/C=C/C1=NC(=C\N(C)C)/C(=O)O1 | 1.45% |
| COC(=O)c1c(NC(=O)CSc2nncs2)sc2c1CCCCC2 | 10.9% |
| CCOc1cccc(NC(=O)Cn2nc(-c3ccc4c(c3)OCCO4)ccc2=O)c1 | 0.68% |
| CC(C)(O)C(=O)NN(C(=O)c1ccccc1)c1cccc(Br)c1 | -3.36% |
| CCCCc1nnc(NC(=O)CSc2nc(C)cc(=O)[nH]2)s1 | 27.8% |
| Cn1c(C(=O)OC(C(=O)NC2CCCCC2)c2ccccn2)cc2sccc21 (stereo not drawn) | -0.81% |
| Cc1ccc(NC(=S)NC(NC(=O)Cc2cccc3ccccc23)C(Cl)(Cl)Cl)cc1 (stereo not drawn) | 40.2% |
| COc1ccc(-n2c(SCC(=O)Nc3sc4c(c3C#N)CCCC4)nnc2-c2ccc(O)cc2)cc1 | 60.9% [fluorescence artefact?] (active) |
| CCCCNC(=O)c1c[nH]c2ccc(S(=O)(=O)Nc3ccc(OCC)cc3)cc2c1=O | 29.9% |
| Cc1ccc(S(=O)(=O)NC(=O)COc2ccccc2C)cc1 | 8.77% |
| O=C(NCCOc1ccccc1)c1ccccc1 | 7.95% |
| CCCc1nc2oc3c(OCC)ncnc3c2c2c1COC(C)(C)C2 | 2.61% |
| COC(=O)C1=C(C(=O)c2ccc(C)cc2)C(c2ccccc2)n2nnnc2N1 (stereo not drawn) | -1.03% |
| COc1ccccc1NC(=O)C1CCCN(c2cc(C)nc3ncnn23)C1 (stereo not drawn) | -2.37% |
| C=CCn1c(SCC(=O)/C(C#N)=C(\C)N)nc2sc(C)c(C)c2c1=O | 16.2% |
| COc1ccc(OC)c(Nc2nc(-c3ccc(O)c(O)c3)cs2)c1 | 67.8% [fluorescence artefact?] (active) |

| Structure (SMILES) | inhibition |
| --- | --- |
| COc1cccc(-c2nn(C)c3sc(C(=O)N4CCN(c5ccccc5)CC4)cc23)c1 | 10.8% |
| CCSc1ccccc1C(=O)NCc1ccc(OC)cc1 | 15.2% |
| Cc1c(Br)cc(C(=O)N2CCCCCC2)c(C)c1C | -18.4% |
| Cc1ccc(-n2ccc(=O)c(C(=O)O)n2)cc1 | -4.61% |
| COc1ccc(Cc2nnc(NS(=O)(=O)Cc3ccccc3)s2)cc1 | 39.9% |
| CN(C)[C@@H]1C(=O)C(C(N)=O)=C(O)[C@@]2(O)C(=O)C3=C(O)c4c(O)ccc(Cl)c4[C@@H](O)[C@H]3C[C@@H]12 | 91.5% [fluorescence artefact?] (active) |
| CCOc1cc2[nH]c(=S)n(CCN3CCCCC3C)c(=O)c2cc1OCC (stereo not drawn) | -0.24% |
| CCCn1c(C(Cc2ccccc2)NC(=O)COC)nc2ccccc21 (stereo not drawn) | 46.8% |
| CCOc1ccc(S(=O)(=O)Nc2ccc(S(=O)(=O)Nc3cc(OC)ccc3OC)cc2)cc1 | -5.81% |
| O=C(CN1C(=O)CC(c2ccccc2)=Nc2ccccc21)NC1CCCCC1 | -6.21% |
| C=CCn1c(CC(=O)Nc2cccc(OC)c2)nnc1SCC(=O)NC1CCCCC1 | -1.41% |
| C=CCn1c(=O)c2ccccc2n2c(SCC(=O)N3CCCc4ccccc43)nnc12 | -1.59% |
| COc1cc(OC)c(C(=O)Nc2ccc(N(C)C)cc2)cc1OC | 97.4% [fluorescence artefact?] (active) |
| Cc1cc(C)c(OCC(=O)N/N=C/c2ccco2)c(C)c1 | -10.7% |
| C=CCn1c(=S)[nH]c2nc3c(cc2c1=O)COC(C)(C)C3 | -1.84% |
| N#Cc1c(NC(=O)CSc2nc3ccccc3c(=O)n2Cc2ccco2)sc2c1CCCC2 | 50.4% [fluorescence artefact?] (active) |
| O=C(/C=C/c1ccc(Cl)cc1Cl)c1cccnc1 | 23.9% |
| Cc1ccc(OCC(=O)Nc2ccc(-c3nnc(-c4ccco4)o3)cc2)cc1 | 63.5% [fluorescence artefact?] (active) |
| Cc1nc2ccc(C(=O)O)cc2[nH]1 | 56.8% (active) |
| COC(=O)c1[nH]c2cccc(C)c2c1NC(=O)CN1CCCc2ccccc21 | 34.3% |
| CC1(N2CCOCC2)CC2(O)C(=[N+]1[O-])CCc1nonc12 (stereo not drawn) | 58.1% (active) |
| c1ccc2c(-c3nn4nnnc4c4ccccc34)cccc2c1 | -6.58% |

| Structure (SMILES) | inhibition |
| --- | --- |
| Cc1cccc(-n2c(N)cc(=O)nc2SC(C)C(=O)NC2CCCCC2)c1 (stereo not drawn) | -5.73% |
| CCOC(=O)c1[nH]c2ccc(OC)cc2c1NC(=O)CCN1CCN(Cc2ccccc2)CC1 | 5.39% |
| Cc1cc(N2CCN(S(=O)(=O)c3ccc(C)c(C)c3)CC2)c2ccccc2n1 | 3.59% |
| COc1ccc(-n2c(C)csc2=S)cc1 | -15.3% |
| O=C(CSC1=Nc2ccccc2C2=NC(CC(=O)NCc3ccco3)C(=O)N12)NCc1ccco1 (stereo not drawn) | 16.1% |
| COc1ccc(N2C(=O)C3CCCN3C2c2cc(OC)c(OC)cc2OC)cc1 (stereo not drawn) | 98.9% [fluorescence artefact?] (active) |
| CCOc1cc(N2CCOCC2)c(OCC)cc1NC(=O)COc1cccc2cccnc12 | 61.6% [fluorescence artefact?] (active) |
| COC(=O)c1cc2nc(-c3ccccc3)cc(C(F)(F)F)n2n1 | -1.27% |
| CCOc1cc(NC(=O)c2ccco2)c(OCC)cc1NC(=O)COc1ccccc1 | 48.5% |
| C=C(C)CNC(=S)/N=c1\scc(C)n1CC | 77.4% [fluorescence artefact?] (active) |
| CC1CCCC(NC(=O)CN2CCN(Cc3ccc(Cl)cc3)C2=O)C1C (stereo not drawn) | -3.92% |
| Brc1ccc(-c2nnc(-c3ccccc3)o2)o1 | 60.6% [fluorescence artefact?] (active) |
| COC(=O)c1ccc(CSc2ccc3nnc(-c4ccccc4)n3n2)o1 | -3.95% |
| COC(=O)c1cc(NC(=O)C2C3C=CC(C3)C2C(=O)O)cc(C(=O)OC)c1 (stereo not drawn) | -3.6% |
| Cc1nnc(SC(C)C(=O)Nc2ccc(S(=O)(=O)NC3CCCCC3)cc2)s1 (stereo not drawn) | 17.8% |
| CC(=O)Nc1ccc(S(=O)(=O)N2CCN(C(=O)c3ccccc3F)CC2)cc1 | -9.27% |
| CN(c1ccc(C(=O)NCc2ccccn2)cc1)S(C)(=O)=O | -12.6% |
| Cn1c(NN)nc2sc3c(c2c1=O)CCC3 | -7.13% |
| ON=C1/C(=N\O)CC2(C/C1=N/O)OCCO2 | 60.3% (active) |
| O=C(CSc1nnnn1-c1ccccc1)NCc1ccco1 | 17.8% |
| CCOC(=O)N1CCN(C(=O)CSc2ccc(Cl)cc2)CC1 | -0.13% |
| CC(=O)NC1(c2cccc(F)c2)CCN(CC(=O)NC(C)C)CC1 | -7.62% |
